{"source": "PubChem BioAssay (Tox21)", "note": "Inconclusive results are not listed. Where a call stands in place of a potency, no number is given. Active and inactive are the calls of the source. Unless noted, calls come from the whole dose curve.", "data": [{"biological_target": "D(2) dopamine receptor (Homo sapiens) (UniProt P14416)", "sequence (P14416 whole entry, looked up)": "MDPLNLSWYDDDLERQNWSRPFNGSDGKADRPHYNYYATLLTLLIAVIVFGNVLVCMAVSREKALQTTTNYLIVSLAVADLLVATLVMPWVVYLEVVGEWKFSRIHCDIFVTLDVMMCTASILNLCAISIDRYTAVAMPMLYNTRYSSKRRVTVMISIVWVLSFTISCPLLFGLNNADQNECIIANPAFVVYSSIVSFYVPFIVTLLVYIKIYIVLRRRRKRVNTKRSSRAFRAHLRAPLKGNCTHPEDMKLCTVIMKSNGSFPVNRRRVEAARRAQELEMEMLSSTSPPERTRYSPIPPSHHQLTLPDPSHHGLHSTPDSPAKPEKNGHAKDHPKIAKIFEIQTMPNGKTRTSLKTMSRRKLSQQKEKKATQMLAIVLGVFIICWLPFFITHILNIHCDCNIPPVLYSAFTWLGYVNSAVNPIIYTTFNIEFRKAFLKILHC", "assay": "Dopamine D2 receptor (DRD2) small molecule agonists, cell-based qHTS assay (AID 1963594); note: nearly all actives have a fitted effect of over 35% in size", "conditions": "HEK293-DRD2 cAMP HTRF, agonist mode, 30 min; series mostly up to 92.4 µM", "procedure,_shortened": "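HEK293 cells stably expressing human DRD2, pre-treated with PDE inhibitor Ro20-1724 (0.1 mM final) and compound 10 min at room temperature, then stimulated with NKH477 (200nM […]) for 30 min. cAMP read by HTRF (665/620 nm).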", "values": [{"smiles": "CN(C)CCN(Cc1ccccc1)c1ccccn1", "Potency": "inactive"}, {"smiles": "O=S(=O)(Oc1ccc(Cl)cc1)c1ccccc1", "Potency": "inactive"}, {"smiles": "CCc1ncc(C)[nH]1", "Potency": "inactive"}, {"smiles": "O=C1CCCc2c1cc1ccc3cccc4ccc2c1c34", "Potency": "inactive"}, {"smiles": "CC(C)(C)CC(C)(C)c1ccccc1O", "Potency": "inactive"}, {"smiles": "CCCCC/C=C\\C/C=C\\CCCCCCCC(=O)NC(C)c1ccccc1", "note": "(configuration not stated)", "Potency": "inactive"}, {"smiles": "Oc1ccc2c(c1)-c1ccccc1C2", "Potency": "inactive"}, {"smiles": "CCC[C@@H]1C[C@@H](C(=O)N[C@@H]([C@H]2O[C@H](SC)[C@H](O)[C@@H](O)[C@H]2O)[C@@H](C)O)N(C)C1", "Potency": "inactive"}, {"smiles": "CCCCCCCCCCCCCCCCCCNC(=O)OC1CCN(C(=O)OC[C@H](COC(=O)N(Cc2cccc[n+]2CC)C(=O)c2ccccc2OC)OC)CC1", "Potency": "inactive"}, {"smiles": "CC(=O)/C=C/C=C1/C2CCC(C2)C1(C)C", "note": "(configuration not stated)", "Potency": "inactive"}, {"smiles": "Cc1c(-c2ccccc2)oc2c(C(=O)OCCN3CCCCC3)cccc2c1=O", "Potency": "inactive"}, {"smiles": "CCN(Cc1cccnc1)C(=O)c1cccc(Cl)c1[C@]1(C)C(=O)N(Cc2ccc(OC)cc2OC)c2ccc(Cl)cc21", "Potency": "inactive"}, {"smiles": "COc1cc(-c2ccc(=O)[nH]n2)ccc1OC(F)F", "Potency": "inactive"}, {"smiles": "CCCCCCCCCCCCN1CCCCCC1=O", "Potency": "inactive"}, {"smiles": "COc1ccc(S(=O)(=O)Nc2nnc(CC(C)C)s2)cc1", "Potency": "inactive"}, {"smiles": "NC(=O)N1C(=O)C(C(=O)c2cc(Cl)cs2)c2cc(F)c(Cl)cc21", "note": "(configuration not stated)", "Potency": "inactive"}, {"smiles": "O=C(O)c1c2ccccc2cc2ccccc12", "Potency": "inactive"}, {"smiles": "CCOC(=O)C1=C(C)NC(C)=C(C(=O)OCC)C1c1ccccc1/C=C/C(=O)OC(C)(C)C", "Potency": "inactive"}, {"smiles": "O=C(CCCN1CCN(c2ccc(F)cc2)CC1)NC1c2ccccc2CSc2ccccc21", "note": "(configuration not stated)", "Potency": "inactive"}, {"smiles": "COc1ccc(/C=C/c2cc(OC)cc(=O)o2)cc1", "Potency": "inactive"}, {"smiles": "CCCNC(C)C(=O)Nc1c(C)csc1C(=O)OC", "note": "(configuration not stated)", "Potency": "inactive"}, {"smiles": "OCCCS", "Potency": "inactive"}, {"smiles": "O=C(O)COc1ccc2ccccc2c1", "Potency": "inactive"}, {"smiles": "CC(=O)OCC(=O)[C@@]1(O)[C@H](OC(C)=O)C[C@H]2[C@@H]3CCC4=CC(=O)C=C[C@]4(C)[C@@]3(F)[C@@H](O)C[C@@]21C", "Potency": "inactive"}, {"smiles": "NS(=O)(=O)c1ccc(C(=O)O)cc1", "Potency": "inactive"}, {"smiles": "O=C(O)C1(C(=O)Nc2ccc(Cl)cc2Cl)CC1", "Potency": "inactive"}, {"smiles": "CC1=CC(C)C(C=O)C(C)C1", "note": "(configuration not stated)", "Potency": "inactive"}, {"smiles": "ClCCOCCOCCCl", "Potency": "inactive"}, {"smiles": "CCc1c2c(nc3ccc(OC(=O)N4CCC(N5CCCCC5)CC4)cc13)-c1cc3c(c(=O)n1C2)COC(=O)[C@]3(O)CC", "Potency": "inactive"}, {"smiles": "CC(COc1ccccc1)NN", "note": "(configuration not stated)", "Potency": "inactive"}, {"smiles": "CCCCNC(=O)NCCCC", "Potency": "inactive"}, {"smiles": "Cc1coc2ccccc2c1=O", "Potency": "inactive"}]}, {"biological_target": "D(2) dopamine receptor (Homo sapiens) (UniProt P14416)", "assay": "Dopamine D2 receptor (DRD2) small molecule antagonists, cell-based qHTS assay (AID 1963595; active = well fitted inhibition curve with a large enough effect in the signal ratio in the repeat runs, with a control signal flat; the % refers to the signal ratio; note: potency is the fitted concentration of half-maximal effect)", "conditions": "HEK293-DRD2 cAMP HTRF antagonist mode; series mostly up to 92.4 µM", "procedure,_shortened": "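Stable D2 receptor HEK293 line, 24 h after seeding. Compound preincubated 10 min, then quinpirole (12 nM) with forskolin analogue NKH477 (200 nM), 30 min, room temperature. Detection by time-resolved FRET of cAMP.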", "values": [{"smiles": "CC(C)(C)c1cc(/C=C2\\SC(=N)NC2=O)cc(C(C)(C)C)c1O", "Potency": "inactive"}, {"smiles": "CN(C)CCN(Cc1ccccc1)c1ccccn1", "Potency": "inactive"}, {"smiles": "O=c1[nH]c(=O)n([C@H]2C[C@H](O)[C@@H](CO)O2)cc1F", "Potency": "inactive"}, {"smiles": "O=S(=O)(Oc1ccc(Cl)cc1)c1ccccc1", "Potency": "inactive"}, {"smiles": "CCc1ncc(C)[nH]1", "Potency": "inactive"}, {"smiles": "O=C1CCCc2c1cc1ccc3cccc4ccc2c1c34", "Potency": "inactive"}, {"smiles": "CC(C)(C)CC(C)(C)c1ccccc1O", "Potency": "61.4 µM (active)"}, {"smiles": "CCCCC/C=C\\C/C=C\\CCCCCCCC(=O)NC(C)c1ccccc1", "note": "(configuration not stated)", "Potency": "inactive"}, {"smiles": "Oc1ccc2c(c1)-c1ccccc1C2", "Potency": "inactive"}, {"smiles": "CSC(=O)c1cccc2nnsc12", "Potency": "inactive"}, {"smiles": "CC(=O)/C=C/C=C1/C2CCC(C2)C1(C)C", "note": "(configuration not stated)", "Potency": "inactive"}, {"smiles": "COc1cc(-c2ccc(=O)[nH]n2)ccc1OC(F)F", "Potency": "inactive"}, {"smiles": "CCCCCCCCCCCCN1CCCCCC1=O", "Potency": "inactive"}, {"smiles": "COc1ccc(S(=O)(=O)Nc2nnc(CC(C)C)s2)cc1", "Potency": "inactive"}, {"smiles": "O=C(O)c1c2ccccc2cc2ccccc12", "Potency": "inactive"}, {"smiles": "CCOC(=O)C1=C(C)NC(C)=C(C(=O)OCC)C1c1ccccc1/C=C/C(=O)OC(C)(C)C", "Potency": "inactive"}, {"smiles": "Cc1oc(-c2ccccc2)nc1CCOc1cccc2c1ccn2CCC(=O)O", "Potency": "inactive"}, {"smiles": "COc1ccc(/C=C/c2cc(OC)cc(=O)o2)cc1", "Potency": "inactive"}, {"smiles": "CCCNC(C)C(=O)Nc1c(C)csc1C(=O)OC", "note": "(configuration not stated)", "Potency": "inactive"}, {"smiles": "O=C(O)COc1ccc2ccccc2c1", "Potency": "inactive"}, {"smiles": "OCCCCCO", "Potency": "inactive"}, {"smiles": "CC(=O)OCC(=O)[C@@]1(O)[C@H](OC(C)=O)C[C@H]2[C@@H]3CCC4=CC(=O)C=C[C@]4(C)[C@@]3(F)[C@@H](O)C[C@@]21C", "Potency": "inactive"}, {"smiles": "NS(=O)(=O)c1ccc(C(=O)O)cc1", "Potency": "inactive"}, {"smiles": "O=C(O)C1(C(=O)Nc2ccc(Cl)cc2Cl)CC1", "Potency": "inactive"}, {"smiles": "CC1=CC(C)C(C=O)C(C)C1", "note": "(configuration not stated)", "Potency": "inactive"}, {"smiles": "ClCCOCCOCCCl", "Potency": "inactive"}, {"smiles": "CCc1c2c(nc3ccc(OC(=O)N4CCC(N5CCCCC5)CC4)cc13)-c1cc3c(c(=O)n1C2)COC(=O)[C@]3(O)CC", "Potency": "inactive"}, {"smiles": "CC(COc1ccccc1)NN", "note": "(configuration not stated)", "Potency": "inactive"}, {"smiles": "CCOc1ccccc1OCC1CNCCO1", "note": "(configuration not stated)", "Potency": "inactive"}, {"smiles": "Cc1coc2ccccc2c1=O", "Potency": "inactive"}]}]}
